# In PubChem BioAssay (NCATS):
# Inconclusive results are not listed. Entries that show only a call come without a potency. The source made the active and inactive calls. Calls follow the shape of the dose curve; as a rule, active = well fitted inhibition curve with a large enough effect; inconclusive = small, poorly fitted or top-dose-only effect; inactive = flat fitted curve, though single readings scatter.
# System: CP265
# Experiment: qHTS profiling for inhibitors of Plasmodium falciparum proliferation (AID 504749); also: nearly all actives have a fitted effect of over 60% in size
# Settings: P. falciparum in erythrocytes, SYBR Green DNA, 72 h; series mostly up to 28.7 µM
# Summary of the method: (§1)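 Parasite proliferation within erythrocytes, 72 h exposure. Endpoint: SYBR Green I fluorescence after overnight lysis at room temperature. Controls: 0.29 uM artemisinin, DMSO.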
# Potency is read from the fitted curve at half-maximal effect.
row,SMILES,Potency
1,NC(=O)N1c2ccccc2CC(=O)c2ccccc21,inactive
2,CNS(=O)(=O)Cc1ccc2[nH]cc(CCN(C)C)c2c1,inactive
3,CCCc1cc(C(N)=S)ccn1,inactive
4,CCCN[C@H]1CCc2nc(N)sc2C1,inactive
5,COc1ccc(C(=O)CC(=O)c2ccc(C(C)(C)C)cc2)cc1,inactive
6,CC(C)Cn1cnc2c(N)nc3ccccc3c21,inactive
7,Nc1nc(N)nc(-c2cc(Cl)ccc2Cl)n1,inactive
8,OC(Cn1cncn1)(Cn1cncn1)c1ccc(F)cc1F,inactive
9,CC(C)OC(=O)C(C(=O)OC(C)C)=C1SC=CS1,inactive
10,NCCCC(O)(P(=O)(O)O)P(=O)(O)O,inactive
11,CC1=CC(=O)c2ccccc2C1=O,inactive
12,Nc1ccc(S(=O)(=O)Nc2ccccn2)cc1,inactive
13,Cc1noc(NS(=O)(=O)c2ccc(N)cc2)c1C,inactive
14,O=c1cc(O)c(Cl)c[nH]1,inactive
15,Cn1nnc2c(C(N)=O)ncn2c1=O,inactive
16,CNC1CCCN(c2c(F)cc3c(=O)c(C(=O)O)cn(C4CC4)c3c2OC)C1 (stereo not given),inactive
17,C#CCN[C@@H]1CCc2ccccc21,inactive
18,COc1cc(NCc2ccc3nc(N)nc(N)c3c2C)cc(OC)c1OC,3.16 µM (active)
19,N[C@@H](C(=O)N[C@@H]1C(=O)N2C(C(=O)O)=C(Cl)CS[C@H]12)c1ccccc1,inactive
20,CN(C)CCc1c[nH]c2ccc(CS(=O)(=O)N3CCCC3)cc12,inactive
21,C[C@]12C=CC(=O)C=C1CC[C@@H]1[C@@H]2C(=O)C[C@@]2(C)[C@H]1CC[C@]2(O)C(=O)CO,inactive
22,Nc1[nH]c(=O)ncc1F,inactive
23,COc1ccc(-c2ccc3cc(C(=O)O)ccc3c2)cc1C12CC3CC(CC(C3)C1)C2,inactive
24,O=NN(CCCl)C(=O)NC1CCCCC1,inactive
25,CC[C@H](C)C(=O)O[C@H]1C[C@@H](C)C=C2C=C[C@H](C)[C@H](CC[C@@H]3C[C@@H](O)CC(=O)O3)[C@H]21,inactive
26,Cc1cccc(Nc2ccncc2S(=O)(=O)NC(=O)NC(C)C)c1,inactive
27,CN1CCN(c2c(F)cc3c(=O)c(C(=O)O)cn(CCF)c3c2F)CC1,inactive
28,CCOC(=O)[C@H](CCc1ccccc1)N[C@H]1CS[C@H](c2cccs2)CN(CC(=O)O)C1=O,inactive
29,N=C(N)c1ccc(OCCCCCOc2ccc(C(=N)N)cc2)cc1,2.82 µM (active)

# System: CP266
# Experiment: as above
# Settings: P. falciparum in erythrocytes, SYBR Green DNA, 72 h; series mostly up to 28.7 µM
# Summary of the method: as §1
row,SMILES,Potency
1,NC(=O)N1c2ccccc2CC(=O)c2ccccc21,inactive
2,CNS(=O)(=O)Cc1ccc2[nH]cc(CCN(C)C)c2c1,inactive
3,CCCc1cc(C(N)=S)ccn1,inactive
4,COc1ccc(C(=O)CC(=O)c2ccc(C(C)(C)C)cc2)cc1,inactive
5,CC(C)Cn1cnc2c(N)nc3ccccc3c21,inactive
6,OC(Cn1cncn1)(Cn1cncn1)c1ccc(F)cc1F,inactive
7,CC(C)OC(=O)C(C(=O)OC(C)C)=C1SC=CS1,inactive
8,CC1=CC(=O)c2ccccc2C1=O,inactive
9,Nc1ccc(S(=O)(=O)Nc2ccccn2)cc1,inactive
10,Cn1nnc2c(C(N)=O)ncn2c1=O,inactive
11,C#CCN[C@@H]1CCc2ccccc21,inactive
12,COc1cc(NCc2ccc3nc(N)nc(N)c3c2C)cc(OC)c1OC,4.26 µM (active)
13,N[C@@H](C(=O)N[C@@H]1C(=O)N2C(C(=O)O)=C(Cl)CS[C@H]12)c1ccccc1,inactive
14,CN(C)CCc1c[nH]c2ccc(CS(=O)(=O)N3CCCC3)cc12,inactive
15,C[C@]12C=CC(=O)C=C1CC[C@@H]1[C@@H]2C(=O)C[C@@]2(C)[C@H]1CC[C@]2(O)C(=O)CO,inactive
16,Nc1[nH]c(=O)ncc1F,inactive
17,COc1ccc(-c2ccc3cc(C(=O)O)ccc3c2)cc1C12CC3CC(CC(C3)C1)C2,inactive
18,O=NN(CCCl)C(=O)NC1CCCCC1,inactive
19,CC[C@H](C)C(=O)O[C@H]1C[C@@H](C)C=C2C=C[C@H](C)[C@H](CC[C@@H]3C[C@@H](O)CC(=O)O3)[C@H]21,inactive
20,Cc1cccc(Nc2ccncc2S(=O)(=O)NC(=O)NC(C)C)c1,inactive
21,CN1CCN(c2c(F)cc3c(=O)c(C(=O)O)cn(CCF)c3c2F)CC1,inactive
22,CCOC(=O)[C@H](CCc1ccccc1)N[C@H]1CS[C@H](c2cccs2)CN(CC(=O)O)C1=O,inactive
23,N=C(N)c1ccc(OCCCCCOc2ccc(C(=N)N)cc2)cc1,1.69 µM (active)

# System: CP268
# Experiment: as above
# Settings: P. falciparum in erythrocytes, SYBR Green DNA, 72 h; series mostly up to 28.7 µM
# Summary of the method: as §1
row,SMILES,Potency
1,NC(=O)N1c2ccccc2CC(=O)c2ccccc21,inactive
2,CNS(=O)(=O)Cc1ccc2[nH]cc(CCN(C)C)c2c1,inactive
3,CCCc1cc(C(N)=S)ccn1,inactive
4,CCCN[C@H]1CCc2nc(N)sc2C1,inactive
5,COc1ccc(C(=O)CC(=O)c2ccc(C(C)(C)C)cc2)cc1,inactive
6,CC(C)Cn1cnc2c(N)nc3ccccc3c21,inactive
7,Nc1nc(N)nc(-c2cc(Cl)ccc2Cl)n1,inactive
8,OC(Cn1cncn1)(Cn1cncn1)c1ccc(F)cc1F,inactive
9,CC(C)OC(=O)C(C(=O)OC(C)C)=C1SC=CS1,inactive
10,NCCCC(O)(P(=O)(O)O)P(=O)(O)O,inactive
11,CC1=CC(=O)c2ccccc2C1=O,inactive
12,Nc1ccc(S(=O)(=O)Nc2ccccn2)cc1,inactive
13,O=c1cc(O)c(Cl)c[nH]1,inactive
14,Cn1nnc2c(C(N)=O)ncn2c1=O,inactive
15,CNC1CCCN(c2c(F)cc3c(=O)c(C(=O)O)cn(C4CC4)c3c2OC)C1 (stereo not given),inactive
16,C#CCN[C@@H]1CCc2ccccc21,inactive
17,COc1cc(NCc2ccc3nc(N)nc(N)c3c2C)cc(OC)c1OC,0.953 µM (active)
18,N[C@@H](C(=O)N[C@@H]1C(=O)N2C(C(=O)O)=C(Cl)CS[C@H]12)c1ccccc1,inactive
19,CN(C)CCc1c[nH]c2ccc(CS(=O)(=O)N3CCCC3)cc12,inactive
20,C[C@]12C=CC(=O)C=C1CC[C@@H]1[C@@H]2C(=O)C[C@@]2(C)[C@H]1CC[C@]2(O)C(=O)CO,inactive
21,Nc1[nH]c(=O)ncc1F,inactive
22,COc1ccc(-c2ccc3cc(C(=O)O)ccc3c2)cc1C12CC3CC(CC(C3)C1)C2,inactive
23,O=NN(CCCl)C(=O)NC1CCCCC1,inactive
24,CC[C@H](C)C(=O)O[C@H]1C[C@@H](C)C=C2C=C[C@H](C)[C@H](CC[C@@H]3C[C@@H](O)CC(=O)O3)[C@H]21,inactive
25,Cc1cccc(Nc2ccncc2S(=O)(=O)NC(=O)NC(C)C)c1,inactive
26,CN1CCN(c2c(F)cc3c(=O)c(C(=O)O)cn(CCF)c3c2F)CC1,inactive
27,CCOC(=O)[C@H](CCc1ccccc1)N[C@H]1CS[C@H](c2cccs2)CN(CC(=O)O)C1=O,inactive
28,N=C(N)c1ccc(OCCCCCOc2ccc(C(=N)N)cc2)cc1,1.35 µM (active)
